Measured values taken from ChEMBL document CHEMBL3988442, “University of Dundee, Small-Polar-MMV Screening Library” (2021).
For some of these results: Results with a measured potency or affinity are listed apart.

What was measured:
Set-up in all cases: scale not given: direction of the effect not stated beside the values
[1] = molecular target: Protein translocase subunit SecA (Escherichia coli (strain K12)) (UniProt P10408); test: Assay to Identify E. coli SecA ATPase Inhibitors; assay type: functional; details: 30 µM
Protein translocase subunit SecA (Escherichia coli (strain K12)), sequence (P10408 whole entry): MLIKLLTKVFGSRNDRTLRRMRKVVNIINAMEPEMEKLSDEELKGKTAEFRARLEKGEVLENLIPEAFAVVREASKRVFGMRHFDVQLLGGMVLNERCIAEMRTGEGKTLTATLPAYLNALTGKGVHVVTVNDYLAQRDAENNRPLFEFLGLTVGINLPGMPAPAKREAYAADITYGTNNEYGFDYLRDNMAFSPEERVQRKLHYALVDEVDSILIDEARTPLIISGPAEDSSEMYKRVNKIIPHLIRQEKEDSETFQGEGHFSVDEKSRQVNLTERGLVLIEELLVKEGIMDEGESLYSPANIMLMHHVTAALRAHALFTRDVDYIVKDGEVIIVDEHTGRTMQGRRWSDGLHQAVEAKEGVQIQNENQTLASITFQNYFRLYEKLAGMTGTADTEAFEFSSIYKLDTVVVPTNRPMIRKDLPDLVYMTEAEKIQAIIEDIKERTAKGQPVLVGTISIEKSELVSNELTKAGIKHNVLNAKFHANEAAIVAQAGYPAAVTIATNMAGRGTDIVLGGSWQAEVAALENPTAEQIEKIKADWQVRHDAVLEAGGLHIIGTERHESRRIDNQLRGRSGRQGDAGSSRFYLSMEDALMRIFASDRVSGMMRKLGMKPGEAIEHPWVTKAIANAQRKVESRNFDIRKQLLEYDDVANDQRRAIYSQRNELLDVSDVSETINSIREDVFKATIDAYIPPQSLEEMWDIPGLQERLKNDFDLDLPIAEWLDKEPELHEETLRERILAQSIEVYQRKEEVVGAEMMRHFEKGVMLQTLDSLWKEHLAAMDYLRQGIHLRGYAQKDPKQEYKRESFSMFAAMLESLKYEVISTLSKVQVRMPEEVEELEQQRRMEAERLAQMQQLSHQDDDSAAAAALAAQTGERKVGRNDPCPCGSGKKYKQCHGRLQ

[2] = molecular target: T1, Ubiquitin-activating enzyme e1, putative (Leishmania donovani (strain BPK282A1)) (UniProt E9BSI1); test: Leishmania donovani Ubiquitin Activating Enzyme (LdE1); assay type: functional; details: 30 µM
T1 sequence (whole entry): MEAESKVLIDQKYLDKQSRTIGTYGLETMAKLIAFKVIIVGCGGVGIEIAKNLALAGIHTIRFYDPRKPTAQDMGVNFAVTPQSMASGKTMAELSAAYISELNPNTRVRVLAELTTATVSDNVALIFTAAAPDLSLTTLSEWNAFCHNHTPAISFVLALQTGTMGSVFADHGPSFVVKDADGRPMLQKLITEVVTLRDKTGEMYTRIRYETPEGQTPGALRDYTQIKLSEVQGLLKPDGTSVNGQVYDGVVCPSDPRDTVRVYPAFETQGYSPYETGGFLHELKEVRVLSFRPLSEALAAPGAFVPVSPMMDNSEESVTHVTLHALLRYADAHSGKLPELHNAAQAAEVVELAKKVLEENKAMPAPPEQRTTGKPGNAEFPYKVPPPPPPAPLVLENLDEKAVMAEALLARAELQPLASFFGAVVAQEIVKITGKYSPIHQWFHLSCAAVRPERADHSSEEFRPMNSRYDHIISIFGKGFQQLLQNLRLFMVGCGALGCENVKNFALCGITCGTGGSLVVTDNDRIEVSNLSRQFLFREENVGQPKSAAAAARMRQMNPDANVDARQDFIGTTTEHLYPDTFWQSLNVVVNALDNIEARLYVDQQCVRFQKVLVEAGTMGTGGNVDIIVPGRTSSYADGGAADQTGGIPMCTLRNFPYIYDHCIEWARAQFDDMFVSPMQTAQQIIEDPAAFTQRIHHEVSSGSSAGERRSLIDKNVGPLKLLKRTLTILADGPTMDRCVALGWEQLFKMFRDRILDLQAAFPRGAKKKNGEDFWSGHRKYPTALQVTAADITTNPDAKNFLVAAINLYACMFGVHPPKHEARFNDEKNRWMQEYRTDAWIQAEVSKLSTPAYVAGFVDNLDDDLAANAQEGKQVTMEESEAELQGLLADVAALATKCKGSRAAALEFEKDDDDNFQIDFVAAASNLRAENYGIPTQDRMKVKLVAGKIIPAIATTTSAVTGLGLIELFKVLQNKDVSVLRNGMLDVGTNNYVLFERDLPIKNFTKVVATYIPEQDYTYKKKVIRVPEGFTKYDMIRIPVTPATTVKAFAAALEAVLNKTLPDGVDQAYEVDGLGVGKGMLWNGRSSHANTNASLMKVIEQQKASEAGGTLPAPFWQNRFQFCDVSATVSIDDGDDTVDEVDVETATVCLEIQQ

[3] = molecular target: Sialic acid-binding Ig-like lectin 9 (Homo sapiens) (UniProt Q9Y336); test: Hs-Siglec9 ALPHAscreen SOP 20170721; details: 10 µM
Sialic acid-binding Ig-like lectin 9 (Homo sapiens), sequence (Q9Y336 whole entry): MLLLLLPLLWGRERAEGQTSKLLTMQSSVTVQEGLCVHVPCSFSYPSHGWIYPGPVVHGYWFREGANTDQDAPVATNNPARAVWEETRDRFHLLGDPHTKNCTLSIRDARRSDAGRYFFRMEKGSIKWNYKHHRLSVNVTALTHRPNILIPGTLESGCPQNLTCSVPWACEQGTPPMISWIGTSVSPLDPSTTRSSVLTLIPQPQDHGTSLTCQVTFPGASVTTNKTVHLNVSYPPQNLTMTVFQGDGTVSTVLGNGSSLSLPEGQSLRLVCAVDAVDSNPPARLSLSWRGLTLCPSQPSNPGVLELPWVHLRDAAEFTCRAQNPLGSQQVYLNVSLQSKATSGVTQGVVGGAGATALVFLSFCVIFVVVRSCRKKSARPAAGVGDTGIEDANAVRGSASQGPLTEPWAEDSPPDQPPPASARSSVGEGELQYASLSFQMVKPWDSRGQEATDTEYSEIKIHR

Trypanosoma cruzi = test: Trypanosoma cruzi phosphomannomutase and mannose-1-phosphate guanylyltransferase assay; assay type: functional; details: 10 µM
[4] = molecular target: T2, Arginase-2, mitochondrial (Homo sapiens) (UniProt P78540); test: in vitro enzyme assay to detect the production of urea directly proportional to the activity of Arginase II; assay type: functional; details: 33.3 µM; further: in the data most compounds retested in dose-response had high values
T2 sequence (whole entry): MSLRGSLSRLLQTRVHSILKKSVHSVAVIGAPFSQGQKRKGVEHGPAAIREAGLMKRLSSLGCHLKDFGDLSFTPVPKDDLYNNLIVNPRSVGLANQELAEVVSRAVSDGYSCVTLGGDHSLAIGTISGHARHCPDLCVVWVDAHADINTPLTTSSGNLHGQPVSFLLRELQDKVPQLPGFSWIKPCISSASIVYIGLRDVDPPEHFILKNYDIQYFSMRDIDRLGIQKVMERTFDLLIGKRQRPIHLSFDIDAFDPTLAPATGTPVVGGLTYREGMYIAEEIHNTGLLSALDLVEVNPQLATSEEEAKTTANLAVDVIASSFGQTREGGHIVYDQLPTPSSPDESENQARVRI

[5] = molecular target: T3, Proteasome subunit beta (Trypanosoma cruzi) (UniProt O96673); test: Trypanosoma cruzi proteasome chymotrypsin-like activity (TcProtChymo) assay.; further: in the data most compounds retested in dose-response had high values; assay type: functional; details: 9.37 µM
T3 sequence (whole entry): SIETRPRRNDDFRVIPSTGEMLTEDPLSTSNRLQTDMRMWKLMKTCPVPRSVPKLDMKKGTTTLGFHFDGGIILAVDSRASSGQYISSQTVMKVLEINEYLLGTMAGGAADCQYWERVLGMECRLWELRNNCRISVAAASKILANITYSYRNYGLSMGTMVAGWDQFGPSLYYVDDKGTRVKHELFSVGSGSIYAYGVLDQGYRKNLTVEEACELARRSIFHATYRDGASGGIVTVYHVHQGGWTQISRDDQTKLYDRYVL

Homo sapiens = organism: Homo sapiens; test: To identify inhibition of the IFN signalling (Jak-Stat) pathway via expression of an eGFP reporter gene under the control of an IFN-stimulated response element (ISRE) containing MxA promoter.; assay type: functional; details: 30 µM
[6] = molecular target: T4, Tyrosyl-tRNA synthetase, putative (Trypanosoma cruzi (strain CL Brener)) (UniProt Q4DSP6); test: Trypanosoma cruzi tyrosyl tRNA synthetase (TcYRS) _High Tyrosine SOP; assay type: functional; details: 30 µM; further: in the data most compounds retested in dose-response had high values
T4 sequence (whole entry): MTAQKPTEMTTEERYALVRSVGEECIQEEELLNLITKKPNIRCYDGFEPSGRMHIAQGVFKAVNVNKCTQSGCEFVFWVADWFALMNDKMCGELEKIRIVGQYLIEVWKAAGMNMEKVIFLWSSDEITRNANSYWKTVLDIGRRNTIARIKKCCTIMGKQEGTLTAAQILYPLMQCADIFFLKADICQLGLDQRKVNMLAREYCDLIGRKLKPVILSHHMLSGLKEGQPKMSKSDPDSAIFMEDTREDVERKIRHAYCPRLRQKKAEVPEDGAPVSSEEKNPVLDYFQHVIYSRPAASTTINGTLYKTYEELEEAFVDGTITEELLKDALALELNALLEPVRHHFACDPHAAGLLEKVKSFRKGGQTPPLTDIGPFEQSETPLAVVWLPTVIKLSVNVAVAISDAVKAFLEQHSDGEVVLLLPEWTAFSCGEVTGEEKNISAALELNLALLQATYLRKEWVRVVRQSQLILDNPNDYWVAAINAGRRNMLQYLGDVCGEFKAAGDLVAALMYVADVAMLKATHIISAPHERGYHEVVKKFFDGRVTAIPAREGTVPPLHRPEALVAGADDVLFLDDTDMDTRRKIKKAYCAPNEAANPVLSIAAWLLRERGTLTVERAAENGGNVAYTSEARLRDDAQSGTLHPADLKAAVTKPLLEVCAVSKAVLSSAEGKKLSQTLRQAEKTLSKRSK

[7] = molecular target: T4, Tyrosyl-tRNA synthetase, putative (Trypanosoma cruzi (strain CL Brener)); test: Trypanosoma cruzi tyrosyl tRNA synthetase (TcYRS) SOP; assay type: functional; details: 30 µM
[8] = molecular target: Chromo domain-containing protein 1 (Saccharomyces cerevisiae (strain ATCC 204508 / S288c) (Baker's yeast)) (UniProt P32657); test: ScCHD-1 Enzyme Inhibition Assay; assay type: functional; details: 30 µM; further: in the data most compounds retested in dose-response had high values
Chromo domain-containing protein 1 (Saccharomyces cerevisiae (strain ATCC 204508 / S288c) (Baker's yeast)), sequence (P32657 whole entry, the tested form may be a part): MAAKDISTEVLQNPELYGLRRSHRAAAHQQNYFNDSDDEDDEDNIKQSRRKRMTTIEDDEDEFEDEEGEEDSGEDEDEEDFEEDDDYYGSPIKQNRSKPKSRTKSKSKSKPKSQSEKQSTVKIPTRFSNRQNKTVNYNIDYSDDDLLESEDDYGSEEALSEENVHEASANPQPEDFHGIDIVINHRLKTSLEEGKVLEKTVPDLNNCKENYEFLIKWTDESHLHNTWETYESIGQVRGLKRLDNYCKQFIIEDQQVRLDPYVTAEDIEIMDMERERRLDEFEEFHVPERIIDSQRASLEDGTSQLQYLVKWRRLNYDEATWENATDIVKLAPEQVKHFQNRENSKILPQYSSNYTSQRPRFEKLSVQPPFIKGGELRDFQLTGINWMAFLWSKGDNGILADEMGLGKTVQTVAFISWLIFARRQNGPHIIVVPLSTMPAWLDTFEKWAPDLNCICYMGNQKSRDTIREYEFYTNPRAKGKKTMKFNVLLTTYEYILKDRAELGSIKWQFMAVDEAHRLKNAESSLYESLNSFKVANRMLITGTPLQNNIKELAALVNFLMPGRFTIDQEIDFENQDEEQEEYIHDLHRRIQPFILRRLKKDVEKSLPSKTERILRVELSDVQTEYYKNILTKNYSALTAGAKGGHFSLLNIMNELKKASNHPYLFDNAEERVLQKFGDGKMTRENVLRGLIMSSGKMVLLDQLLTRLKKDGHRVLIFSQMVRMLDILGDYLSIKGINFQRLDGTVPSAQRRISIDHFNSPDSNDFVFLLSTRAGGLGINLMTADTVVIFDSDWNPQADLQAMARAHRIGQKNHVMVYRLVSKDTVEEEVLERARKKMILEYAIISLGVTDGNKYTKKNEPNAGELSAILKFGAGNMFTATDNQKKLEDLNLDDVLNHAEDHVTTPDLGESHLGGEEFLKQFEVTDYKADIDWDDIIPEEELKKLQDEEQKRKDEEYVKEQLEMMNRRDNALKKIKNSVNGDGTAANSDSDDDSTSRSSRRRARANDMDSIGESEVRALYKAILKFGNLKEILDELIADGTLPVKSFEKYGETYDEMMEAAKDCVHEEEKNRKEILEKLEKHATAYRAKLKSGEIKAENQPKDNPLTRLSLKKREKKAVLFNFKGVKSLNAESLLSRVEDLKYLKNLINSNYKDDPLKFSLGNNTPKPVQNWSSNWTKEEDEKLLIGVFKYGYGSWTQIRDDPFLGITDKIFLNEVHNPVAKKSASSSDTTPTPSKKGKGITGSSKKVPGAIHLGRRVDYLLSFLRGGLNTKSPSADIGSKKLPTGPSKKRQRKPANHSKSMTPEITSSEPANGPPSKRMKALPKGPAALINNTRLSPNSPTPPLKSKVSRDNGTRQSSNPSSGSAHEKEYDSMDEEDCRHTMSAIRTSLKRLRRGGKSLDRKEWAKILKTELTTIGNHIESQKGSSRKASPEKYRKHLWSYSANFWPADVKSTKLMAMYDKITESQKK

| Structure (SMILES) | Percent Effect [1] | Percent Effect [2] | Percent Effect [3] | Percent Effect (Trypanosoma cruzi) | Percent Effect [4] | Percent Effect [5] | Percent Effect (Homo sapiens) | Percent Effect [6] | Percent Effect [7] | Percent Effect [8] |
| --- | --- | --- | --- | --- | --- | --- | --- | --- | --- | --- |
| O=c1c(-c2ccnc(NC3CCOCC3)n2)cnc2sc(Cl)cn12 | 5.59% | 16% | -4.95% | -8.63% | -2.66% | 17.7% | 12% | 1.58% | 0% | -10.8% |
| CN(C)CCN1CCCC12CCN(C(=O)c1cccn1C)CC2 | -4.21% | -1.3% | 2.81% | 2.04% | -2.02% | 0.618% | -20.1% | -0.526% | -2.56% | 4.29% |
| CC(C)n1[nH]c(=O)c2c1NC(=O)CC2c1ccc2ncccc2c1 (stereo not given) | -1.16% | 5.41% | 0.703% | -2.62% | -5.94% | 10.6% | 17.7% | 4.79% | 9.76% | 2.28% |
| CCN(CC1CCOC1)C(=O)Nc1ccc(OC)nc1 (stereo not given) | -0.796% | 17.9% | -22.4% | 2.35% | 2.46% | 18.2% | 15.6% | 2.39% | 22.9% | -7.72% |
| CC(C)(C)c1n[nH]c(C2CN(C(=O)CCC3CC3)CCO2)n1 (stereo not given) | -3.72% | 5.13% | -3.95% | 9.86% | -1.23% | 5.38% | -22.9% | 3.35% | 13.2% | -2.58% |
| CCN1C(=O)CCCC12CCCN(C(=O)c1cnccn1)C2 (stereo not given) | -2.55% | 3.9% | 1.16% | -0.75% | -2.28% | 2.49% | 14.1% | 2.9% | 7.5% | -6.78% |
| COc1ccc(C2CC(=O)Nc3c2cnn3C2CCCC2)cc1 (stereo not given) | -8.84% | -2.7% | -0.717% | 2.62% | 2.45% | 5.31% | 8.51% | 6.92% | 4.88% | -1.74% |
| Cc1noc(C)c1C(=O)N1C[C@H]2CCC[C@@]2(COc2ccccn2)C1 | -6.59% | 11.7% | 1.71% | 8.28% | -7.29% | 12.3% | -28.1% | 3.68% | 12.8% | -2.44% |
| c1cnc(N2CCC3(CC2)CN(CC2CC2)c2ccccc23)nc1 | -2.71% | -9.09% | 0.418% | 2.81% | -2.28% | -0.0858% | 15% | 33.8% | 20% | 9.61% |
| O=C(Cn1cc(-c2ccccc2)ncc1=O)Nc1nnc[nH]1 | -1.82% | 8.11% | 4.37% | 2.42% | 8.74% | 20.4% | -1.74% | 6.92% | 19.5% | 83.7% |
| Cc1ccn(CCC(=O)N2CCOC(c3nc(-c4cccs4)no3)C2)n1 (stereo not given) | 1.88% | 9.33% | 1.5% | -5.52% | 4.42% | 8.7% | 7.42% | 2.12% | 10% | -26.2% |
| CCN(CC1CCOC1)C(=O)Nc1ccc(N2CCCC2)nc1 (stereo not given) | -6.5% | 12.8% | -1.33% | 5.35% | 2.87% | 14.2% | 10.2% | 7.18% | 18.1% | -10.3% |
| Cc1nc(C2CCCN2Cc2ncc(C(C)C)o2)no1 (stereo not given) | -0.503% | 2.67% | -1.37% | -0.803% | -0.444% | 1.44% | 13.4% | -1.58% | -5.13% | -7.52% |
| Cc1cc(S(=O)(=O)N2CCc3ccc(F)cc32)cc(C(=O)O)c1C | -5.32% | 0% | 7.12% | -1.81% | -3.99% | 6.87% | -3.81% | -15.3% | -28.2% | -9.5% |
| CC(=O)N1CCC2(CCCN(Cc3ccc(Cl)c(C(F)(F)F)c3)C2)C1 (stereo not given) | -6.95% | 3.9% | -5.84% | 1.07% | -1.22% | 1.15% | -5.5% | -8.95% | 10.3% | 0.22% |
| CCC(NC(=O)c1ccco1)c1ccccc1OCC(=O)N1CCCC1 (stereo not given) | -0.841% | 20.5% | -7.21% | 8.92% | -5.33% | 12.5% | 13.3% | 3.35% | 22.9% | -5.94% |
| CCCOCCCNc1nccc(-c2cn(C)nc2C)n1 | -7.46% | 0% | 9.13% | 12.5% | -3.85% | 13.7% | 36.5% | 5.85% | 17.1% | -2.61% |
| CC(C)c1nc(CC(=O)N2CCCC(n3cncn3)C2)cs1 (stereo not given) | -0.0395% | 20.5% | -14.2% | 4.6% | 8.2% | 14.2% | 24% | 1.44% | 22.9% | -5.56% |
| c1cnn(CCNCc2csc(-c3ccsc3)n2)c1 | -6.54% | -12.8% | -10.8% | -5.92% | -1.23% | 20.6% | 24.6% | -6.22% | -1.21% | 0.287% |
